High-throughput results as filed in PubChem BioAssay.
FLuc counter – inhibits or activates purified firefly luciferase, miR-21 counter-screen. P08659. purified FLuc, Km substrates, luminescence inhibition. Potency, µM (top dose mostly 57.5 µM), for inactives: top-dose activity change, negative = inhibition, usual class: inhibitors. actives 6.9% (n = 360,000). AID 588342;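 also: plate controls were vehicle for no effect and reference inhibitor for full effect; nearly all actives have a fitted effect of over 55% in size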
Target sequence (P08659 whole entry, looked up): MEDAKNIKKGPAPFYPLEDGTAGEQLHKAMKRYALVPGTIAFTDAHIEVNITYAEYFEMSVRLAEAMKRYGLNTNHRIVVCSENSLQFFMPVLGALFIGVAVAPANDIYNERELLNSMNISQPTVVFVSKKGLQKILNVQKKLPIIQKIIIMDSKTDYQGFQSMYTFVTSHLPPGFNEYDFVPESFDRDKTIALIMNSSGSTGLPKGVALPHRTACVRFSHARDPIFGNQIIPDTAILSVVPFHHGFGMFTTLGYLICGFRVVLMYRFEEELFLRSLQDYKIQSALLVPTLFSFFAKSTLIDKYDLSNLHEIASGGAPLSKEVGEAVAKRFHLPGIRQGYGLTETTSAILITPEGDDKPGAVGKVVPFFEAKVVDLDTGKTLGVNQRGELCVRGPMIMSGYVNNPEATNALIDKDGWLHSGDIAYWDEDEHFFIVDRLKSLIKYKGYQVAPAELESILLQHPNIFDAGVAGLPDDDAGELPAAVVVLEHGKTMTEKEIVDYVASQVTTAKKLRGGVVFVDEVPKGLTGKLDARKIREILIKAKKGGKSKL
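Biochemical qHTS of compounds, final roughly 60 µM downward over six points, against 10 nM purified firefly luciferase using Km concentrations of substrates (10 uM D-luciferin, 10 uM ATP) in Tris acetate pH 7.5 buffer; luminescence output.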
Rab9 prom act – activators of Rab9 promoter; actives 2.8% (n = 320,000); Huh7 Rab9 promoter-luciferase reporter, luminescence, 24 h; Potency, µM (titrated, usually from 9.22 µM), without a hit: top-dose activation, negative = inhibition, actives largely listed as activators; also: % of control where 0% means no effect; nearly all actives have a fitted effect of over 60% in size
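Huh7 reporter line, Rab9 promoter upstream of luciferase. Compound exposure 24 h at 37 °C in reduced-serum medium with 10% FBS. Read-out: luminescence.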
KinaseGlo FLuc – counter-screen: inhibitors of Kinase-Glo firefly luciferase | actives 0.28% (n = 200,000) | Q27757 | AID 1379 | Kinase-Glo luciferase, ATP luminescence, 8 min | Potency, µM (titrated, usually from 38.3 µM), for the others: at the top dose activity change, negative = inhibition, hits mostly inhibitors; also: % is scaled to controls: 0 for no effect and ±100 for the full control effect; nearly all actives have a fitted effect of over 60% in size
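Luminescence was the read-out, taken after 8-minute incubation at ambient temperature. Luciferase turned over luciferin with 10 uM ATP in imidazole pH 7.2 buffer containing KCl, MgCl2, Tween 20 and BSA.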
SMN2 splice up – SMN2 splice variant enhancement; HEK293 SMN2-luciferase splicing reporter, luminescence, 30-36 h; Potency, µM (doses to about 46.1 µM), without a hit: at the top dose activity change, positive = activation, most hits filed as activators; actives 2.8% (n = 210,000); AID 1458; also: % of control where 0% means no effect; nearly all actives have a fitted effect of over 55% in size
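qHTS luciferase splicing reporter: luminescence rises when SMN2 exon 7 is included in transfected HEK293 cells. Compound exposure lasted 30-36 h at 37C, with 4.5 mM final sodium butyrate as control, followed by a ONE-Glo read.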
ELG1 genotoxic – induces genotoxicity in HEK293T cells with luciferase-tagged ELG1; Potency, µM (series often up to 46 µM), for inactives: at the highest dose activity change, positive = activation, most hits filed as activators; AID 504466; HEK293T ELG1-luciferase reporter, luminescence, 16 h; actives 1.3% (n = 330,000); also: % of control where 0% means no effect; nearly all actives have a fitted effect of over 60% in size
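16 hr compound incubation (37 °C, 5% CO2) of HEK293T cells carrying luciferase-tagged ELG1; luciferase then measured by ONE-Glo luminescence after 30 min at RT.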
NPC1 promoter act – NPC1 promoter activation; Potency, µM (titrated, usually from 9.22 µM), for inactives: at the highest dose activation, most hits filed as activators; actives 2.4% (n = 320,000); Huh7 NPC1 promoter luciferase reporter, 24 h; AID 485313; also: % of control where 0% means no effect; nearly all actives have a fitted effect of over 60% in size
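Cells: Huh7 expressing luciferase under the NPC1 promoter, 1500/well. Seeded 2 h, compound added, incubated 24 h at 37 °C. Luciferase reagent, 10 min ambient, then luminescence.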
* hit, by the source's call; ? = inconclusive; . = no result shown; [ ] = dose if it differs, or a comment. Most compounds without a hit are left out; they make up all but 7.5% or so of the library. Calls follow the shape of the dose curve; as a rule, active = well fitted curve in the direction sought with a large enough effect; inconclusive = small, poorly fitted or top-dose-only effect, or another doubt; inactive = no such curve, though single readings can be large; an effect the other way counts as inactive or inconclusive. Potency is read from the fitted curve at half-maximal effect.

SMILES | FLuc counter | Rab9 prom act | KinaseGlo FLuc | SMN2 splice up | ELG1 genotoxic | NPC1 promoter act
CCNC(=O)CC1C(=O)N(c2ccc(F)cc2)C(=O)N1CCOC (stereo not given) | 0.5% | . | . | -7.7% | . | .
Cc1ccc(/C=C/C(=O)Nc2ccc(S(N)(=O)=O)cc2)o1 | ? | -2.4% | -2.9% | -5.1% | -0.8% | -0.9%
CN(C(=O)CSc1nc2ccccc2[nH]1)c1ccc(F)cc1 | 0.8% | . | . | -7.9% | . | .
COc1ccc(Cc2nc(C(=O)Nc3ccc(F)cc3)cs2)cc1 | ? | 12.0% | -1.5% | -32.0% | 6.4% | 1.9%
O=C(Nc1nccs1)c1ccc2ccccc2n1 | 3.38µM* | ? | . | . | ? | 3.98µM*
Cc1cc(C(=O)Nc2cccc(C(=O)O)c2)oc1C | 0.536µM* | ? | ? | 1.58µM* | ? | ?
CCn1c(SCc2ccc(C(=O)Nc3nccs3)cc2)nnc1-c1ccc(NC(C)=O)cc1 | 10.7µM* | 4.8% | 0.9% | 9.4% | -2.9% | 3.8%
Cc1cc(-c2nc3ccccc3[nH]2)ccc1N | 4.26µM* | 0.562µM* | 10µM* | 6.31µM* | ? | 0.891µM*
CCc1nc(-c2ccccc2O)n(-c2ccccc2)n1 | 0.1% | -7.7% | 2.2% | -15.8% | -0.1% | -2.6%
Cc1cc(-c2ccccc2)nc(N/N=C/c2ccc(O)cc2O)n1 | ? | 4.0% | . | . | 0.0% | 2.6%
CC(C)/C=N/NC(=O)c1cccc(N2CCCC2=O)c1 | -0.3% | -5.5% | 1.7% | 5.5% | 6.8% | -6.8%
COc1ccc(/C=C2\CCC(C3CCCC3)C2=O)cc1OC (stereo not given) | 10.7µM* | 5.5% | . | . | ? | ?
COc1ccccc1OCC(=O)Nc1nc2c(s1)CCCC2 | -15.3% | 21.7% | . | . | -0.4% | 21.3%
C=CCN=C(NC#N)SCc1ccccc1 | 3.9% | -6.1% | 2.5% | 13.9% | 0.5% | -2.7%
Cc1cccc(C(=O)Nc2ccccc2C(=O)Nc2ccc(C(=O)O)cc2)c1 | 6.75µM* | 8.9% | . | . | 9.2% | -2.7%
CCS(=O)(=O)NCCc1csc2nc(-c3ccc(OC)cc3)nn12 | -17.2% | . | . | . | . | .
CC/C(C)=N/O | . | . | . | -3.1% | . | .
CCOC(=O)C1CCCN(C(=O)c2cc(-c3ccc(C)cc3)on2)C1 (stereo not given) | 12µM* | 0.891µM* | 8.2% | ? | ? | ?
Cc1ccc(CN2C(=O)N(c3ccc(F)cc3)C(=O)C2CC(=O)Nc2ccc(Cl)cc2)cc1 (stereo not given) | -1.1% | . | . | -8.5% | . | .
Cc1c(C(=O)Nc2ccc(F)cc2F)oc2ccc3c(c12)C(=O)CC(C)(C)O3 | 1.07µM* | . | . | . | . | .
C/C(=N/NC(=O)c1ccco1)c1cccc(NC(=O)c2ccc(C)o2)c1 | 15.1µM* | 19.2% | -3.9% | 16.8% | 4.6% | -1.3%
CC(C)=CC(=O)Nc1ccc2c(c1)OCO2 | 10.7µM* | . | -27.1% | 11.2µM* | . | .
Cc1noc(C)c1COC(=O)CNC(=O)c1cccc(F)c1 | -2.0% | 2.3% | -0.2% | 2.8% | 0.4% | -4.1%
CCCn1c2ccccc2c2cnn(CC(=O)N3CCC(C)CC3)c(=O)c21 | 2.1% | . | . | . | . | .
Cc1ccc(C(C)C)c(OCC(=O)Nc2ccc(S(=O)(=O)Nc3onc(C)c3C)cc2)c1 | ? | . | . | -9.7% | . | .
SMILES | FLuc counter | Rab9 prom act | KinaseGlo FLuc | SMN2 splice up | ELG1 genotoxic | NPC1 promoter act
CC(=O)NC(CSC(CC(=O)c1ccco1)c1ccc(C)cc1)C(=O)O (stereo not given) | 4.26µM* | ? | -9.4% | -8.8% | ? | 11.7%
CC(C)c1ccc(NC(=O)c2csnn2)cc1 | 2.13µM* | 1.78µM* | -16.0% | ? | 1.16µM* | 1.58µM*
O=C(NCC1CCCO1)c1ccc2c(c1)OCO2 (stereo not given) | 3.8% | 18.7% | -5.0% | -6.3% | 9.5% | 4.9%
CCOC(=O)N1CCc2c(sc(NCc3ccc(N(CC)CC)cc3)c2C(=O)Nc2cc(OC)ccc2OC)C1 | -17.7% | . | . | . | . | .
O=C(Cn1ccc2cc(S(=O)(=O)N3CCCCCC3)ccc21)NCCc1ccccc1Cl | 1.3% | . | . | . | . | .
C/C(=N\Nc1ccc(C(=O)O)cc1)c1ccc(S(=O)(=O)NCc2ccco2)cc1 | 16.9µM* | ? | . | . | 10.2% | 18.8%
COc1ccc(Cl)cc1NC(=O)Nc1cc(C)on1 | 6.01µM* | 0.501µM* | . | . | 1.3µM* | 1.41µM*
O=C(CSc1ccc(-c2ccccc2)nn1)Nc1ccc2c(c1)OCCO2 | 10.7µM* | ? | -1.1% | 15.8µM* | ? | 21.0%
CCOC(=O)c1sc(-c2ccc(Cl)cc2Cl)nc1O | 16.9µM* | -1.3% | . | . | 2.4% | -4.5%
Cn1cc(/C=C(\C#N)C(=O)Nc2ccccc2O)c2ccccc21 | ? | ? | . | . | -10.9% | 26.6%
COc1ccc(-n2nc(C(=O)NCC(=O)N3CCCC3)c3ccccc3c2=O)cc1Cl | 8.49µM* | 10.9% | . | . | -5.4% | -2.1%
Nc1nc(-c2ccc(NC(=O)c3ccco3)cc2)cs1 | 0.675µM* | 0.794µM* | . | . | ? | 0.708µM*
COC(=O)C(Cc1ccc(OC(=O)c2ccc(C)cc2)cc1)N1Cc2ccccc2C1=O (stereo not given) | ? | ? | -0.7% | 15.8µM* | 9.0% | ?
CCc1nc2sc3c(c2c(=O)o1)CCCC3 | ? | 1.3% | -2.5% | 12.7% | ? | -0.4%
O=C(Nc1cccnc1Cl)c1cc2ccccc2o1 | 5.36µM* | 1.26µM* | . | . | 9.2µM* | 1.58µM*
